Compound activity deposited in PubChem BioAssay by National Center for Advancing Translational Sciences (NCATS).
Tau FP inhib: blocks human tau fibril formation measured by polarization. P10636. K18 P301L tau heparin fibrillization, Alexa594 FP, 6 h. Potency, µM (top dose mostly 57.7 µM), without a hit: at the top dose activity, negative = inhibition, most hits filed as inhibitors. 280,000 compounds, 0.39% hits; also: nearly all actives have a fitted effect of over 55% in size
Target sequence (P10636 561-689 P618L limits assumed): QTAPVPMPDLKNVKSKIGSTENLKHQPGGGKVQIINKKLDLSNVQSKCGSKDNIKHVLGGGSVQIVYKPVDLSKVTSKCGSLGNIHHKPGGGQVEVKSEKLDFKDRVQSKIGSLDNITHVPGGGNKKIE
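Quantitative HTS format: compounds meet 15 uM recombinant K18 P301L tau and Alexa 594-tau tracer in 100 mM sodium acetate pH 7; 20 uM heparin triggers fibrillization at 37 C over 6 hr; FP gives the signal.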
TRb SRC2 PPI: inhibitors of human thyroid hormone receptor beta-SRC2 interaction; TRbeta-SRC2 peptide binding, fluorescence polarization; receptor liganded with 1 µM T3; P10828; Potency, µM (top dose mostly 106 µM), for the others: at the highest dose activity change, negative = inhibition, hits mostly inhibitors; 280,000 compounds, 0.065% hits;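 also: plate controls were bound peptide for no effect and peptide without receptor for full effect; nearly all actives have a fitted effect of over 50% in size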
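Binding of a 20-amino-acid Texas Red SRC2 peptide (20 nM) to TRb ligand-binding domain (0.6 uM) with agonist T3 at 1 uM was followed by fluorescence polarization after a 5 hr room-temperature incubation.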
TR SRC2 fluor cs: Texas Red fluorescence interference in TRb-SRC2 counter-screen. 280,000 compounds, 0.29% hits. Potency, µM (top dose mostly 106 µM), for inactives: at the top dose fluorescence change, negative = quenching. TRb/SRC2 Texas Red total fluorescence interference; active = well fitted curve in either direction with a large enough effect; inconclusive = small, poorly fitted or top-dose-only effect
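Human TRb ligand-binding domain at 0.6 uM with 20 nM Texas Red SRC2 peptide in Tris buffer containing 1 uM T3 and 5% DMSO, incubated with compound 5 h at ambient temperature. Total fluorescence (555/632 nm) calculated as parallel + 2 × perpendicular.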
Tau ThT inhib: tau fibrillization inhibition (ThT binding); P10636; recombinant tau K18 P301L, heparin-induced fibrillization, ThT fluorescence; Potency, µM (series often up to 57.4 µM), without a hit: top-dose activity, negative = inhibition, actives largely listed as inhibitors; 270,000 compounds, 2.1% hits; also: nearly all actives have a fitted effect of over 55% in size
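Tau K18 P301L fragment (15 uM unlabeled plus 0.24 uM Alexa 594-labeled) in 100 mM sodium acetate pH 7 with compound, fibrillization induced by 20 uM heparin for 6 hr at 37 C. Thioflavin T (30 uM) added, fluorescence read after 1 hr (ex 450, em 510 nm).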
Tau fluor cs: counter-screen for tau fibril formation inhibitors. 280,000 compounds, 0.93% hits. Potency, µM (doses to about 57.7 µM), for the others: at the top dose activity change, negative = decrease. tau K18 P301L (four-repeat tau fragment) Alexa594 fluorescence, heparin fibrillization; also: nearly all actives have a fitted effect of over 55% in size
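Human K18 P301L tau (15 uM unlabeled plus 0.24 uM Alexa 594-labeled, final) in 100 mM sodium acetate pH 7 was mixed with compound and 20 uM heparin and incubated 6 hr at 37 C.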
GoLoco inh red: blocks human Gai1 binding to RGS12 GoLoco peptide, red readout. AID 880. 230,000 compounds, 0.44% hits. Potency, µM (titrated, usually from 61.6 µM), for inactives: top-dose activity, negative = inhibition, hits mostly inhibitors. Gai1:RGS12 GoLoco peptide FP, rhodamine, 10 min; active = well fitted inhibition curve with a large enough effect, not every such curve was filed as active; inactive = no such curve, though single readings can be large or run the other way; also: nearly all actives have a fitted effect of over 30% in size
Target sequence (P63096 whole entry, looked up): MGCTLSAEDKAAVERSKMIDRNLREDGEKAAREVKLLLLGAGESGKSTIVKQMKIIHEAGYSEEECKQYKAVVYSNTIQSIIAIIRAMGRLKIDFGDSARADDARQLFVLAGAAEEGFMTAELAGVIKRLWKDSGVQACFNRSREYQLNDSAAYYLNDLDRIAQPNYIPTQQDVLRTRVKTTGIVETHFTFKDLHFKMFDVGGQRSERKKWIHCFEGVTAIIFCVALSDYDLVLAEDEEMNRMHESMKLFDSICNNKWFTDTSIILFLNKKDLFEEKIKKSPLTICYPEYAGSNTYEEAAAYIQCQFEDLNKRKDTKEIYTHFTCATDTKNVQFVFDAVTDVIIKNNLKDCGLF
* marks the source's active call; other numbers are inactive results; u = inconclusive; x = no result given; ! = a repeat was not active; [ ] = dose if it differs, or a comment. Most compounds without a hit are left out; they make up all but 3.2% or so of the library. Unless noted, calls follow the shape of the dose curve; as a rule, active = well fitted curve in the direction sought with a large enough effect; inconclusive = small, poorly fitted or top-dose-only effect, or another doubt; inactive = no such curve, though single readings can be large; an effect the other way counts as inactive or inconclusive. Unless noted, % is scaled to controls: 0 for no effect and ±100 for the full control effect; potency is read from the fitted curve at half-maximal effect.

SMILES	Tau FP inhib	TRb SRC2 PPI	TR SRC2 fluor cs	Tau ThT inhib	Tau fluor cs	GoLoco inh red
O=C(O)C[C@H](Sc1ccccc1)c1ccccc1	x	x	x	x	x	2%[14.2 µM]
CCCNC(=O)Cn1nc(-c2ccc(OC)cc2)c2cnc3ccc(F)cc3c21	2%	-1%	0%	-9%	-6%	x
Cc1ccc(Cl)c2sc(NC(=O)CS(=O)(=O)c3ccc(Cl)cc3)nc12	11µM*	-7%	0%	1%	u	x
Cc1cc(/C=C\c2ccc3cc(N(C)C)ccc3[n+]2C)c(C)n1-c1ccccc1	x	u	14µM*[fluorescent]	x	x	-19%[21.6 µM]
Cc1ccc2c(c1)/C(=C/c1ccco1)C(=O)N2	3%	-1%	-1%	11µM*	-21%	8%
CN1CCN(c2ncnc3c2[nH]c2ccc(F)cc23)CC1	9%	2%	-2%	-5%	-5%	5%
COc1ccccc1-c1cn[nH]c1-c1ccc(OCc2ccccc2)cc1O	u	5%	3%	-13%	11µM*[quencher]	-3%
CC(C)=CCc1c(O)cc2occ(-c3ccc4c(c3)OCO4)c(=O)c2c1O	8.9µM*	10%	0%	-16%	u	-2%
CCCCn1c(N)c(-c2nc3ccccc3s2)c2c([N+](=O)[O-])nn(C)c(=O)c21	8%	6%	0%	14µM*	u	-2%
Cc1cccc(NC(=O)CCc2c(C)nc3c(c(C)nn3C(C)(C)C)c2C)c1C	-3%	-3%	-1%	u	-18%	x
Cn1ccc2cc(NC(=O)Nc3cccnc3)ccc21	u	-8%	-6%	u	14µM*[quencher]	0%
CCC(O)OCCCOC (stereo not drawn)	x	-5%[201 µM]	-1%[201 µM]	x	x	x
OCC(CO)(CO)N=Cc1c(O)ccc2ccccc12	u	u	-19%	25µM*	u	5%
Nc1c(Br)cc(Br)cc1CNC1CCC(O)CC1 (stereo not drawn)	4%	8%	-1%	0%	-1%	20µM*!
CCOCCCNC1=C(Cl)C(=O)c2ccccc2C1=O	u	2%	-2%	16µM*	u	3.2µM*
CCc1nnc(NC(=O)c2ccc3ccccc3n2)s1	8%	7%	-2%	u	4%	35%
CSc1nc(-c2ccc(C)cc2)nc(N)c1C#N	-10%	2%	-2%	-5%	-8%	8%
O=C(/C=C/c1ccccc1)NC(=S)NNC(=O)c1ccco1	1%	-14%	-4%	u	-13%	9%
CC[C@]1(O)C[C@@H]2CN(CCc3c([nH]c4ccccc34)[C@](C(=O)OC)(c3cc4c(cc3OC)N(C)[C@H]3[C@](O)(C(=O)OC)[C@@H](C(=O)OC)[C@@]5(CC)C=CCN6CC[C@@]43[C@@H]65)C2)C1	-12%	-4%	3%	-17%	-14%	19%
Clc1ccc(N=c2ssnc2Cl)nc1	-7%	0%[53 µM]	2%[53 µM]	-8%	-9%	10%
CN1/C(=C\C=[N+](C)c2ccccc2)C(C)(C)c2ccccc21	0%	17%	17%	u	25%	4µM*
CC[n+]1c(C)sc2sc3ccccc3c21	-60%	1%	1%	x	-11%	11µM*
O=C(Cc1ccc(Cl)cc1Cl)Nc1ccc(OC(F)F)c(Cl)c1	u	-2%[53 µM]	-1%[53 µM]	-1%	-22%	18%
CCn1c(O)c(C=C2N=c3ccccc3=N2)sc1=S	1%	-7%	1%	-17%	-12%	19%
O=C(CSc1nnc(-c2ccccc2Cl)o1)N1CCCc2ccccc21	3%	4%	-1%	-17%	-24%	x
SMILES	Tau FP inhib	TRb SRC2 PPI	TR SRC2 fluor cs	Tau ThT inhib	Tau fluor cs	GoLoco inh red
NC(CSSCC(N)C(=O)O)C(=O)O (stereo not drawn)	x	-3%	-3%	x	x	13%
CN(C)CCNC(=O)C1CCN(c2ncnc3c2nc2n3CCCCC2)CC1	-1%	-10%	25µM*[quencher]	9%	8%	x
COc1ccc(Cl)cc1NS(=O)(=O)c1ccc2[nH]c3c(c2c1)CCCC3	0%	4%	3%	1%	8.9µM*[quencher]	x
COC(=O)C1=C(C)N(Cc2ccccc2)[C@]23O[C@](C(=O)OC)(C(=O)N2C1c1ccccc1)C1CCCC(=O)C13 (stereo partly drawn)	-6%[11.6 µM]	-3%[11.2 µM]	u	-19%[11.5 µM]	-22%[11.6 µM]	x
O=C(NCCn1cc(SCc2ccccc2)c2ccccc21)c1cccs1	u	1%	u	u	5.6µM*[quencher]	x
CCN=C1S/C(=C\c2ccc(-c3cccc(C(=O)O)c3)o2)C(=O)N1CC	2%	2%	2%	1%	2%	69%
COc1cc(/C=N/Nc2ccc3ccccc3c2)ccc1OC(=O)c1ccco1	-8%	-1%	-1%	13µM*	13µM*[quencher]	12%
C/C(=N\Nc1ccc(C(=O)O)cc1)c1ccc2c(c1)Nc1ccccc1S2	-10%	-8%	-5%	3.5µM*	13µM*[quencher]	-2%
O=C(CSc1cn(CC(=O)N2CCCC2)c2ccccc12)Nc1ccccc1C(F)(F)F	-6%	-1%	-1%	-6%	-11%	x
